Test results published in PubChem BioAssay AID1626 (SRMLSC, 2009).
The campaign covered roughly 220,000 compounds. About 2,000 (0.91%) were called active. Not shown: some 2% with an inconclusive outcome. A selection follows. Entries with a potency or affinity are not part of this list. Values without a mark were called inactive. Rule as the data show it: inconclusive = inhibition above about 80% without an active follow-up result; inactive = below that; test concentration not stated here.

Assay: M. tuberculosis H37Rv growth inhibitors, H37Rv strain (AID 1626);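 also: bacteria incubated seven days before Alamar blue readout; 0% = bacteria only wells and 100% = bacteria with antibiotic wells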
Details: hits give high values, concentration not given here

Row | SMILES | inhibition
1 | CCN(CC)S(=O)(=O)c1ccc(N=N/C(C(C)=O)=C(/C)O)cc1 | -10.5%
2 | Cc1c(C#N)c(N=CN(C)C)c(C(=O)c2ccc(Br)cc2)n1-c1ccc(Cl)cc1 | 1.78%
3 | CCn1c(C)nc2cc(S(=O)(=O)N3CCCCC3)ccc21 | -10.8%
4 | CC(=O)O[C@@H]1[C@H]2[C@@H](C[C@@H](C)[C@@H]3C=CC(=O)[C@@]13C)OC(=O)[C@@H]2C | -0.99%
5 | C[C@@H]1C[C@@H]2OC(=O)[C@]3(C)[C@H]2[C@@H](OC3(C)O)[C@]2(C)C(=O)C=C[C@H]12 (stereo not given in full) | -4.34%
6 | CC(=O)O[C@@H]1[C@H]2[C@@H](C[C@@H](C)[C@@H]3CCC(=O)[C@@]13C)OC(=O)[C@@H]2C | -3.15%
7 | C=C1C(=O)O[C@@H]2C[C@@H](C)[C@H]3C=CC(=O)[C@]3(O)C[C@@H]12 | -7.5%
8 | C=C1C(=O)O[C@H]2[C@H]1[C@H](OC(=O)CC(=O)O[C@@H]1C[C@@H](C)[C@@H]3C=CC(=O)[C@@]3(C)[C@H]3OC(=O)C(=C)[C@H]13)C[C@@H](C)[C@H]1C=CC(=O)[C@]12C | -7.78%
9 | COc1ccc(NC(=O)CCc2nc3ccccc3[nH]2)cc1 | -2.77%
10 | CC(C)c1nc2c([nH]1)c(=O)n(C)c(=O)n2C | -8.57%
11 | CC(C)c1cc(C(=O)Nc2cc(Br)ccc2O)no1 | 43.5%
12 | Cc1cc(C(=O)Nc2c(F)cc(F)cc2Br)no1 | 16.4%
13 | CCCc1cc(C(=O)Nc2ccc(C(C)=O)cc2)no1 | 79.7%
14 | CCCc1cc(C(=O)Nc2cc(Br)ccc2O)no1 | 78.3%
15 | O=C(Nc1c(F)cc(F)cc1Br)c1cc(-c2ccc(O)cc2)on1 | 73.7%
16 | CC(C)Cc1cc(C(=O)Nc2ccc(Br)cc2)no1 | 68.8%
17 | CCOC(=O)C1CCCN(C(=O)c2cccc(NC(=O)C(CC)CC)c2)C1 (stereo not given) | -1.45%
18 | CCCCCOc1ccc(C)cc1CN(CCCl)CCCl | 5.72%
19 | CCOC(=O)CNc1c(N2CCN(c3ccccn3)CC2)c(=O)c1=O | 0.74%
20 | COCCn1c(C)cc(C(=O)COC(=O)c2ccc3c(c2)NC(=O)CS3)c1C | 3.82%
21 | N#C/C(=C\c1cn[nH]c1-c1ccc(Cl)cc1)C(=O)NC1CC1 | 9.87%
22 | CCOC(=O)COc1cc(=O)n(CC)c2ccccc12 | 7.42%
23 | Cc1cc(NC(=O)/C=C/c2ccc(F)cc2)n(-c2nc3ccccc3[nH]2)n1 | 13.6%
24 | Cc1cc(NC(=O)C2CCC2)n(-c2ccccn2)n1 | 2.03%

Row | SMILES | inhibition
25 | CCOC(=O)C(=O)Nc1cc(C)nn1-c1nc2ccccc2[nH]1 | -8.84%
26 | COc1ccc(/C=C/C(=O)Nc2cc(C)nn2-c2nc3ccccc3[nH]2)cc1 | 11.4%
27 | COC(C[C@@H]1O[C@H]1[C@H](O)[C@@H](C)OCc1ccccc1)OC | -4.16%
28 | CCn1c2ccccc2c2nnc(NN)nc21 | -7.42%
29 | O=C(/C(C=Nc1cccc(C(F)(F)F)c1)=C(/O)c1ccco1)C(F)(F)F | 0.06%
30 | Cc1nn(C)c(C)c1NC(=O)CCl | -7.2%
31 | CCn1c(SCC(=O)N=Nc2c(O)[nH]c3ccccc23)nnc1-c1ccc(C(C)(C)C)cc1 | -1.76%
32 | Cc1[nH]c2ccc(F)cc2c1CCNC(=O)C1CCCCC1C(=O)OCC(F)(F)F (stereo not given) | 2.82%
33 | O=C(NCc1ccccc1)c1ccc(Br)cc1 | -2.09%
34 | Cc1[nH]n(-c2ccccc2)c(=O)c1N=Nc1ccccc1O | 5.76%
35 | Cc1[nH]n(-c2ccccc2)c(=O)c1N=Nc1ccccc1 | 3.96%
36 | Cc1ccccc1N=Nc1c(C)[nH]n(-c2ccccc2)c1=O | -1.01%
37 | Cc1[nH]n(-c2ccccc2)c(=O)c1N=Nc1ccc2c(c1)OCCO2 | -5.08%
38 | Cc1nnc(NC(=O)CCSCCC(=O)Nc2nnc(C)s2)s1 | 1.24%
39 | COc1ccc(/C=C/C(=O)c2c(O)ccc3c(C)cc(=O)oc23)cc1 | 17.2%
40 | O=C(COC(=O)c1ccccc1O)NCCC1=CCCCC1 | 7.1%
41 | O=C(COC(=O)c1ccccc1Cl)NCCC1=CCCCC1 | 4.94%
42 | O=C(NCc1ccco1)C1CCN(Cc2ccc(F)cc2)CC1 | 1.23%
43 | COc1ccc(CNC(=S)Nc2cc(C)ccc2C)cc1 | 4.83%
44 | C=CCn1c(SCC(=O)N2CCc3ccccc3C2)nc2ccccc2c1=O | -0.56%
45 | O=C1CC(c2ccccc2Oc2cccc(Cl)c2)C(n2cncn2)C(=O)C1C1NCCc2ccccc21 (stereo not given) | -9.29%
46 | Cc1cc(C)c2c(n1)sc1c(N3CCN(CCO)CC3)ncnc12 | 18.8%
47 | Cc1cc(C)c2c(n1)sc1c(N3CCN(C)CC3)ncnc12 | 7.86%
48 | Cc1ccc(NC(=O)NCC2CCN(Cc3cccc(Cl)c3)CC2)c(Cl)c1 | 33.5%

Row | SMILES | inhibition
49 | CCc1cccc(CN2CCC(CNC(=O)Nc3ccc(Cl)cc3)CC2)c1 | 0.84%
50 | COCCn1c(COc2ccc(OC)cc2)nc2ccccc21 | 4.25%
51 | Cc1sc(NC(=O)C2CC(Cl)=CCC2C(=O)O)c(C#N)c1C (stereo not given) | -16.1%
52 | Cc1ccc(-c2nnn(CC(=O)N(c3ccc(F)cc3)C(C(=O)NC(C)(C)C)c3ccco3)n2)o1 (stereo not given) | -0.26%
53 | Cc1onc(-c2c(Cl)cccc2Cl)c1C(=O)c1ccccc1 | -5.4%
54 | Cc1ccccc1NC(NC(=O)c1cccs1)C(Cl)(Cl)Cl (stereo not given) | -3.03%
55 | Cc1ccc(NC(NC(=O)c2cccs2)C(Cl)(Cl)Cl)cc1 (stereo not given) | 21%
56 | Nc1nc(SCC(=O)Nc2ccccc2)[nH]c(=O)c1NC(=O)c1cccs1 | -5.6%
57 | Cc1ccc2c(CC(=O)Nc3cccc(S(=O)(=O)N4CCOCC4)c3)coc2c1 | 5.42%
58 | CC(C)C(=O)NC(CC(=O)O)c1ccccc1 (stereo not given) | -15.2%
59 | Cc1nnc(SCC(=O)N/N=C/c2cc(Cl)c(O)c(Cl)c2)s1 | -3.34%
60 | Cc1cc(NC(=O)/C=C/c2ccccc2)no1 | -1.33%
61 | COC(=O)c1cc(-c2ccccc2)on1 | 45%
62 | O=C(Nc1ccc(N2CCOCC2)c(Cl)c1)c1cccnc1Cl | -3.3%
63 | Cc1cccn2c(=O)c(C=NCCO)c(Nc3ccc(Cl)cc3)nc12 | 2.37%
64 | Cc1cc(=O)oc(C)c1C(=O)Nc1cccc2ccccc12 | 7.53%
65 | COc1ccccc1NC(=O)c1c(C)oc2c1CCCC2 | -16.9%
66 | CN(C)c1cc(C(F)(F)F)nc(-c2ccccn2)n1 | 3.02%
67 | FC(F)(F)c1cc(Oc2ccccc2)nc(-c2ccccn2)n1 | 12.1%
68 | CCN(CC)c1cc(C(F)(F)F)nc(-c2ccccn2)n1 | -2.81%
69 | COc1cc(C(F)(F)F)nc(-c2ccccn2)n1 | 6.27%
70 | C#CCSc1cc(C(F)(F)F)nc(-c2ccccn2)n1 | 5.1%
71 | O=C(O)CSc1cc(C(F)(F)F)nc(-c2ccccn2)n1 | -6.21%
72 | FC(F)C(F)(F)c1cc(-c2ccc(Cl)cc2)n[nH]1 | 12.2%

Row | SMILES | inhibition
73 | CNc1nnc(CSc2nc(C)cc(C)n2)s1 | -5.32%
74 | O=C(c1cccc(C(F)(F)F)c1)C1CCCN(C(=O)CCCn2cncn2)C1 (stereo not given) | 4.12%
75 | CN(CCCNC(=O)CSc1cc(=O)n(C)c2cc(Cl)ccc12)Cc1ccccc1 | 4.19%
76 | COc1ccc(NC(=O)c2noc(C(C)C)c2[N+](=O)[O-])cc1 | -2.72%
77 | NS(=O)(=O)c1ccc(CNC(=S)NC2CC2)cc1 | -2.38%
78 | CN(Cc1ccccc1)c1ccc(N2C(=O)CCC2=O)cc1[N+](=O)[O-] | -1.08%
79 | COc1ccccc1NS(=O)(=O)c1ccc(C(N)=O)cc1 | -0.48%
80 | Cc1ccc2c(c1)N(CC(=O)N1CCCCC1c1cccnc1)C(=O)CO2 (stereo not given) | -4.68%
81 | CCO[C@@H]1OC(C(=O)NCc2nc3ccccc3[nH]2)=C[C@H](C(C)(C)C)[C@H]1CCCO | -3%
82 | C[C@H]1COC2=C1C(=O)C(=O)c1c2ccc2c1CCCC2(C)C | -2.33%
83 | Cc1ccc2c3c(cccc13)-c1ccccc1C2=O | 10.1%
84 | O=C1C(=O)c2c(C(=O)c3ccccc3)coc2-c2ccccc21 | 4.79%
85 | Cc1ccc(C(=O)c2coc3c2C(=O)C(=O)c2ccccc2-3)cc1 | -2.44%
86 | O=C(CN1CCC(n2nnc3cc(F)ccc32)CC1)NNC(=O)c1ccccc1 | -6.09%
87 | N#Cc1ccc(COC(=O)c2ccccn2)cc1 | 39%
88 | COc1cccc(NC(=O)CSc2ncnc3c2cnn3Cc2ccccc2)c1 | -10.6%
89 | NC(=S)NNC(=O)c1ccccc1Cl | -8.81%
90 | CC(C)(C)C(=O)Nc1nc(NC(=O)C(C)(C)C)nc(-c2ccccc2Cl)n1 | -0.83%
91 | COc1ccc(Nc2ccc(N3C(=O)CCCC3=O)cc2[N+](=O)[O-])cc1OC | -5.4%
92 | CCN1/C(=C\C(C)=O)Sc2ccc(OC)cc21 | -5.41%
93 | CC(=O)NCCNc1ccc([N+](=O)[O-])cn1 | -0.44%
94 | CCOC(=O)N/N=C/c1cn(CCCOc2ccccc2)c2ccccc12 | 8.89%
95 | C/C(=N/N1CCN(Cc2cccc3ccccc23)CC1)c1ccco1 | -5.28%
